From the OligoGym collection

These sequences were tested against KRT75 (assay: pooled miR-30 sensor sort-seq; sequence = guide strand). Conditions: shRNA.
Also: reference of the scale not given here.

| Sequence | sensor-assay potency score (higher = more potent) |
| --- | --- |
| ATAGGCAGCATCTACGTCCTTT | -0.0293 |
| TTAATAGACACATTCCAGGGAG | 0.363 |
| TTGCAAGCTGGAACACTGCTTC | 0.132 |
| TCAACCTGCACTCCTCGCCTTC | -1.25 |
| TATTGTGCTTTGACCTCGGCGA | -0.108 |
| TTTCACATGTGTAACAGACGGG | 0.696 |

These sequences were tested against KRT79 in the same assay as above. Conditions: shRNA.

| Sequence | sensor-assay potency score (higher = more potent) |
| --- | --- |
| TTGATTTCATCCTCGTACTTGT | 0.185 |
| ATTTGTGCTGAATCCACCCTTG | 0.32 |
| TTTGTGGAGTATGTTTGCCGAG | -0.673 |
| TTAACCTTCCCTCCCATCCTAC | -1.2 |
| TTCATCCTCGTACTTGTTCTTG | -0.726 |
| TTGACCGTAGTGGTCTTCCGCA | -0.477 |
| TTGCCAGTCACAGAAATGCTGA | -0.931 |
| TTTGCCATGCAGATCCATCCGG | -0.203 |
| TCGCTCTCCAGAAGCTTGCGGT | -0.966 |
| TTCTCTGCAGCAGTGTGCTTGT | -0.0157 |
| TTGAGCACCACAAACTCGTTCT | 0.422 |
| TTGCCATGCAGATCCATCCGGC | -0.416 |

What follows are sequences tested against KRT85 in the same assay as above. Conditions: shRNA.

| Sequence | sensor-assay potency score (higher = more potent) |
| --- | --- |
| AACATCGTCATACTGAGCCTTG | -0.503 |
| TTCTTTAGAACGACAAACTCAT | 0.238 |
| TATTTTGGAGCTAAGTAGGAGT | -0.047 |
| TCCCTCTGTAGGAACATCCAGA | -1.53 |
| TTGACTATGACCGAGGTGTCTG | -0.0564 |
| TTCACTGAATAGCAAGACCTGT | -0.614 |
| TAGAACGACAAACTCATTCTCT | 0.106 |
| ATCTTGACTATGACCGAGGTGT | -0.378 |
| TTGCTCTCGCAGCAGCGCTGGT | -1.3 |
| TTTATTGAAACACAGATCGAGA | -0.788 |
| TTCTGGTAGAACTGCCACTTGG | -1.54 |
| TTGAAACACAGATCGAGACAAC | -0.784 |

Each sequence was assayed against KRT86 in the same assay as above. Conditions: shRNA.

| Sequence | sensor-assay potency score (higher = more potent) |
| --- | --- |
| TTGCTGTTGCTGGGGACGCTAC | -1.52 |
| TTTATTGGAAACACAGAGTGAA | 0.556 |
| AATGTCATCGTACTGTGCCTTG | -0.754 |
| TGACAATGTCATCGTACTGTGC | -0.56 |
| TTATTGGAAACACAGAGTGAAA | -1.53 |
| TCGTACTGTGCCTTGATCTCGG | 0.0587 |
| TTGATCTCGGCAATGATGCAGT | -0.0305 |
| TTAGTTTTTCAGAAGCTCTTGA | 0.521 |
| TAGTAGTGCCCACCACCACGTT | -1.34 |
| TCCAGCTCGGCCAACTTGCAGC | -1.89 |
